Screening data (PubChem BioAssay)
EPAC2 ant val = Validation qHTS for antagonist of cAMP-regulated guanine nucleotide exchange factor 4 (EPAC2); Rap guanine nucleotide exchange factor 4 (Homo sapiens), Q8WZA2; EPAC2 Rap1B BODIPY-GDP exchange, fluorescence; Potency, µM (highest dose often 112 µM), hits mostly inhibitors; 16,000 compounds, 1.7% hits; AID 1645886, 2021; note: nearly all actives have a fitted effect of over 40% in size
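Normalized against a 6.5 mM cAMP agonist control, compounds were tested on 100 nM EPAC2 exchanging Rap1B-bound BODIPY-GDP (250 nM) for 50 uM GDP. Fluorescence drop (ex 480, em 540 nm) was tracked at room temperature over 30 min at 5-min intervals.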
EPAC1 agonist = Validation qHTS for agonist of cAMP-regulated guanine nucleotide exchange factor 3 (EPAC1); Rap guanine nucleotide exchange factor 3 (Homo sapiens), O95398; EPAC1 Rap1b BODIPY-GDP exchange, fluorescence; Potency, µM, usual class: activators; 16,000 compounds, 1% hits; AID 1645883, 2021; note: nearly all actives have a fitted effect of over 70% in size
Target sequence (O95398 whole entry, looked up): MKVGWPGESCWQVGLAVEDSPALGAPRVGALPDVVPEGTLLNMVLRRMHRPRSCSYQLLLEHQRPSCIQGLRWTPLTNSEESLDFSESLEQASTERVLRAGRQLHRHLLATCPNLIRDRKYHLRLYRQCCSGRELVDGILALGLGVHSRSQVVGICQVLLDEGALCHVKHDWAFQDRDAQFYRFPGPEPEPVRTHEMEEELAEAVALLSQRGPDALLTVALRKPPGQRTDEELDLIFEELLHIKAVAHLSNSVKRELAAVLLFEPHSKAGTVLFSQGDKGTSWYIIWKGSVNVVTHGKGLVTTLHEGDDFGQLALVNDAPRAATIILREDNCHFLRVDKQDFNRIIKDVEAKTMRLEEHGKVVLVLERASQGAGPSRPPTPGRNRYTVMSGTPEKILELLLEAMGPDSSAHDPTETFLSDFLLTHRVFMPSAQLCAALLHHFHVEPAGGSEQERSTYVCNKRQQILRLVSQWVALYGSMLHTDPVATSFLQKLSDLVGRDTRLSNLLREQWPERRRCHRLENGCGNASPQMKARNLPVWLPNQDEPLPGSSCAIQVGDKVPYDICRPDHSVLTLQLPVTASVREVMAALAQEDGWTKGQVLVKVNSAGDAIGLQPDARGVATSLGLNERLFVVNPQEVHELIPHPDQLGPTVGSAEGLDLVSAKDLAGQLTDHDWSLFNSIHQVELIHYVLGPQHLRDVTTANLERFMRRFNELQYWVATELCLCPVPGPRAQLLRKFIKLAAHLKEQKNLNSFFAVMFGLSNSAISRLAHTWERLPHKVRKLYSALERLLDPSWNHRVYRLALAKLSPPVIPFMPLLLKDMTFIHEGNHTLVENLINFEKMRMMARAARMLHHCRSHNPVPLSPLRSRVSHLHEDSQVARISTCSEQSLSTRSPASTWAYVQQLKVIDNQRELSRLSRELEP
A number is an active result; – = inactive; ? = inconclusive; ! = not confirmed by another sample. Hits are enriched below; roughly 3.1% of the tested compounds scored in any of these assays. Calls come from the whole dose curve; as a rule, active = well fitted curve in the direction sought with a large enough effect; inconclusive = small, poorly fitted or top-dose-only effect, or another doubt; inactive = no such curve, though single readings can be large; an effect the other way counts as inactive or inconclusive.

SMILES	EPAC2 ant val	EPAC1 agonist
Nc1ccccc1C(=O)O	–	–
C[C@]12CC[C@@H]3c4ccc(OC(=O)N(CCCl)CCCl)cc4CC[C@H]3[C@@H]1CC[C@@H]2OP(=O)(O)O	–	?
CCOC(=O)[C@]12Cc3ccsc3[C@H]1N(Cc1ccccc1)C(=O)c1ccccc12	56µM	?
C[C@H]1[C@@H]2Cc3ccc(O)cc3[C@@]1(C)CCN2C	–	–
CC1(C)[C@H](C=C(Cl)Cl)[C@H]1C(=O)OCc1c(F)c(F)cc(F)c1F	–	–
CCOC(=O)[C@]12Cc3cc(OC)c(OC)cc3[C@H]1N(Cc1ccccc1)C(=O)c1ccccc12	–	–
CCCCCCCCCC[N+](C)(C)CCCCCCCCCC	–	–
CCCCNC(C)(C)[P+](=O)O	–	–
CCCCN(CC)c1c([N+](=O)[O-])cc(C(F)(F)F)cc1[N+](=O)[O-]	–	?
CN[C@@]1(c2ccccc2Cl)CCCCC1=O	–	–
CC(C)(C)CC(C)(C)c1ccc(O)cc1	56µM	–
C[C@@]1(CO)[C@H](O)CC[C@@]2(C)[C@H]1CC[C@H]1C[C@@H]3C[C@@]12CC[C@]3(O)CO	63µM	–
NC[C@H](CS(=O)(=O)O)c1ccc(Cl)cc1	–	–
C#CCN1C(C)=C(C(=O)CCO)[C@@H](c2cccc(-n3oo3)c2)C(C(=O)OC)=C1C	20µM	?
C[C@H]1[C@H]2Cc3ccc(O)cc3[C@]1(C)CCN2CCc1ccccc1	–	–
O=C1c2ccccc2-c2cccc3cccc1c23	–	112µM
CC[C@]1(O)CC(O[C@@H]2CC(N(C)C)C(O)C(C)O2)c2c(cc3c(c2O)C(=O)c2c(O)cccc2C3=O)C1C(=O)OC (some centres not stated)	–	?
O=C1CS[C@@H](c2ccccc2Cl)c2cc(Cl)ccc2N1	32µM	–
CC[C@@]1(O)CC(O)c2c(cc3c(c2O)C(=O)c2c(O)ccc(O)c2C3=O)C1C(=O)OC (some centres not stated)	–	112µM
CC(=O)O[C@H]1C[C@H](O[C@H]2[C@@H](O)C[C@H](O[C@H]3[C@@H](O)C[C@H](OC4CC[C@@]5(C)C(CC[C@@H]6[C@@H]5CC[C@]5(C)[C@@H](C7=CC(=O)OC7)[C@@H](O)C[C@]65O)C4)O[C@@H]3C)O[C@@H]2C)O[C@H](C)[C@H]1O[C@@H]1O[C@H](CO)[C@@H](O)[C@H](O)[C@H]1O (some centres not stated)	–	–
C[C@]12CC[C@H]3[C@@H](CCC4=CC(=O)CC[C@@]43C)[C@@H]1CC[C@H]2O	–	–
CC(C)=CCN1CC[C@@]2(C)c3cc(O)ccc3C[C@@H]1[C@@H]2C	–	–
NCCc1ccc(O)cc1	–	–
CCC(C)(C)c1ccc(O)cc1	–	–
CN1CC[C@]23c4c5ccc(O)c4O[C@H]2[C@@H](O)CC[C@H]3[C@H]1C5	–	–
SMILES	EPAC2 ant val	EPAC1 agonist
CC[C@H](C)[C@H]1O[C@]2(C=C[C@@H]1C)C[C@@H]1C[C@@H](C/C=C(\C)[C@@H](O[C@H]3C[C@H](OC)[C@@H](O[C@H]4C[C@H](OC)[C@@H](O)[C@H](C)O4)[C@H](C)O3)[C@@H](C)/C=C/C=C3\CO[C@@H]4[C@H](O)C(C)=C[C@@H](C(=O)O1)[C@]34O)O2	?	–
ClC1=C(Cl)[C@]2(Cl)[C@@H]3[C@H]4C[C@H]([C@@H]5O[C@H]45)[C@@H]3[C@@]1(Cl)C2(Cl)Cl	–	–
CCCCCC[C@H]1C(=O)O[C@H](C)[C@H](NC(=O)c2cccc(NC=O)c2O)C(=O)O[C@@H](C)[C@@H]1OC(=O)CC(C)C	45µM	–
Cc1ccccc1-n1c(CF)nc2ccc(N)cc2c1=O	–	–
Oc1cc[c]([Hg][Cl])cc1	–	–
O=C1C(I)=CC(=C(c2cc(I)c(O)c(I)c2)c2ccccc2C(=O)O)C=C1I	45µM!	–
CCCCCCCCCc1ccc(O)cc1	45µM	?
CCCCCCCCCCCCCCCC[N+](C)(C)C	40µM!	–
CCNC1(c2cccs2)CCCCC1=O (configuration not stated)	–	–
[H+].[H+].[Hg+2].[O-]B([O-])[O-].[c-]1ccccc1	–	–
CCCCCCCCCC(CC)c1ccc(S(=O)(=O)O)cc1 (configuration not stated)	56µM!	–
C[C@]12C=CC(=O)C=C1CC[C@@H]1[C@@H]2CC[C@]2(C)OC(=O)CC[C@@H]12	–	–
CCCCCCC(=O)O[C@H]1CC[C@H]2[C@@H]3CC[C@H]4CC(=O)C=C(C)[C@]4(C)[C@H]3CC[C@]12C	–	–
CCOP(=S)(OCC)SCn1c(=O)oc2cc(Cl)ccc21	32µM	–
CCCN(CCC)c1c([N+](=O)[O-])cc(S(N)(=O)=O)cc1[N+](=O)[O-]	40µM	–
